Results on 39 molecules are retold here after PubChem BioAssay AID651599 (National Center for Advancing Translational Sciences (NCATS), 2012).

Records with an inconclusive call do not appear. A call without a number means that no potency is given here. Calls of active or inactive are those of the source. The call rests on the fitted dose curve; in most records, active means well fitted inhibition curve with a large enough effect; inconclusive means small, poorly fitted or top-dose-only effect; inactive means no such curve, though single readings can be large or run the other way.

Sequence of Tumor susceptibility gene 101 protein (Homo sapiens) (Q99816 whole entry, looked up, the tested form may be a part): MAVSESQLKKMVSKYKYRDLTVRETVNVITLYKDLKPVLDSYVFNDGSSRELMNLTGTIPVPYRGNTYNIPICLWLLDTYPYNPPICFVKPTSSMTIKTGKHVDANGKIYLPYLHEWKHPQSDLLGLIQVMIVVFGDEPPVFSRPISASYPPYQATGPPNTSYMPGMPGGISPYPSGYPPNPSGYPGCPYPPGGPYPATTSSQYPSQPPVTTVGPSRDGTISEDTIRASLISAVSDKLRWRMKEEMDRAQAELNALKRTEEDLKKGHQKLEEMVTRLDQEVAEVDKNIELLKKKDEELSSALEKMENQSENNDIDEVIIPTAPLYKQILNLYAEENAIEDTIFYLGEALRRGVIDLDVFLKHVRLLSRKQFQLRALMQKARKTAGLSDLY

The target of this assay is Tumor susceptibility gene 101 protein (Homo sapiens) (UniProt Q99816). As to the kind of experiment: qHTS Assay for Iinhibitors of HIV-1 Budding by Blocking the Interaction of PTAP/TSG101: Hit Validation in TR assay. Conditions: Tsg101 binding domain + Texas Red-labeled PTAP peptide, fluorescence polarization, 20 min; series mostly up to 57.5 µM. The method in brief:
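Texas Red-PTAP peptide (50 nM) binding to Tsg101 binding domain (10 uM), both final, in pH 7.5 HEPES buffer, read as polarization after 20 min at room temperature; compounds pinned before peptide addition.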
(In qHTS, concentration-response curves come from the screen itself.)
`CCCCCCCCOc1ccc(C2OC34CCCCC3C(C#N)(C#N)C2(C#N)C(=N)O4)cc1` (centres undefined): the Potency entry was “inactive”.
Under `COc1ccc(Nc2nc(-c3cccnc3)nc3ccccc23)cn1` stands “inactive”; under `Nc1c(C(=O)O)sc2nc(-c3ccccc3)cc(-c3ccc(Cl)cc3)c12`, “inactive”; under `Cc1cccc(NC(=S)NCCC(c2ccccc2)c2ccccc2)c1`, “inactive”.
Next, `COc1ccc(OC)c(/C=c2\sc3nc(-c4cccs4)nn3c2=O)c1`: “inactive”; `COCCCNC(=O)c1ccc2c3c(onc13)-c1ccccc1C2=O`: “inactive”; `Cc1ccc(N=Cc2c(O)n(-c3nccs3)c(=O)c3ccccc23)c(C)c1`: “inactive”.
For `O=c1[nH]c(=O)n(-c2cc(Br)c(O)c(Br)c2)cc1Br`, the Potency result is “inactive”.
In the case of `CCN1CCc2c(sc(NC(=O)Nc3ccc(Cl)c(Cl)c3)c2C(N)=O)C1`, the Potency entry was “inactive”.
As for `CCOC(=O)c1c(C)oc2c1c(CN1CCN(C(=O)OCC)CC1)c(O)c1ccccc12`, the Potency entry was “inactive”.
Next, `CCN(CC)C(=O)c1sc2nc(-c3cccs3)cc(-c3cccs3)c2c1N`: “inactive”.
Next, `Cc1oc2cc(O)ccc2c(=O)c1-c1nncn1-c1ccccc1`: “inactive”.
Next, `O=C(O)CCNc1ccc(NCCC(=O)O)c2c1C(=O)c1ccccc1C2=O`: “inactive”; `Cc1ccc(/C=C/C(=O)Nc2ccc(S(=O)(=O)Nc3onc(C)c3C)cc2)cc1`: “inactive”; `S=C(Nc1ccc(N2CCOCC2)cc1)Nc1ccc2nc(-c3ccco3)c(-c3ccco3)nc2c1`: “inactive”.
For the molecule `Cn1c(=O)c2nc3ccc(NC(=O)C(F)(F)F)cc3nc2n(C)c1=O`, the Potency entry is “inactive”.
As for `COc1ccc(CNS(=O)(=O)c2cc3c(cc2Cl)N(C(C)=O)CCO3)cc1`, the Potency result is “inactive”.
In the case of `CC1=CC(=C(C#N)c2nc3ccccc3s2)C=C(C)N1CC1CCCO1` (centres undefined), the Potency entry was “inactive”.
Next, `Cn1cccc1/C=C1\SC(=S)N(NC(=O)c2ccccc2Cl)C1=O`: “inactive”; `COc1ncnc2c1N=C1CC(C)(C)CC(N)=C1S2`: “inactive”.
Next, `COc1ccc(/C=c2\s/c(=C/C(=O)c3ccc(C)cc3)[nH]c2=O)c(OC)c1`: “inactive”.
Under `C=CCOc1ccc(C2C(C(=O)c3cccs3)=C(O)C(=O)N2c2nnc(C)s2)cc1` (centres undefined) stands “inactive”; under `C/C(=N/NC(=O)c1ccncc1)c1cc2ccc(O)cc2oc1=O`, “inactive”.
For the molecule `O=Cc1nccc2ccccc12`, the Potency entry was “inactive”.
Under `CN1CCc2c(sc(NC(=O)CSc3ccc(F)cc3)c2-c2nc3ccccc3s2)C1` stands “inactive”; under `Cc1cc(-c2cccs2)c2c(N)c(C(=O)c3ccc4c(c3)OCO4)sc2n1`, “inactive”; under `O=C1Nc2ccc(F)cc2C12Nc1ccccc1-c1nnc(SCc3ccccc3F)nc1O2` (centres undefined), “inactive”.
Under `Cc1nn(C)c(C)c1N1C(=O)c2cccc3c(N)ccc(c23)C1=O` stands “inactive”; under `CCN(CC)c1ccc2cc(S(=O)(=O)c3ccc(C)cc3)c(=O)oc2c1`, “inactive”; under `O=c1[nH]nc(-c2ccc(F)cc2)cc1Cc1ccc(F)cc1`, “inactive”.
Turning to `CC(=O)Nc1ccc(N=Cc2c(O)c(C(=O)Nc3ccccc3)cc3ccccc23)cc1`, the Potency entry was “inactive”.
Consider `C(=N\NC1=Nc2cccc3cccc1c23)/c1ccccc1`, for which the Potency result is “inactive”.
For the molecule `Cc1nc(Cl)c2c(n1)NC1=C(O2)C(=O)CCC1`, the Potency entry is “inactive”.
On to `CCN(CC)c1ccc2cc(NC(=O)CCC(=O)O)c(=O)oc2c1`, for which the Potency entry is “inactive”.
Under `C[C@H](O)C(=O)C1=Nc2c(nc(N)[nH]c2=O)NC1` stands “inactive”.
Turning to `Oc1oc(-c2ccccc2)nc1C=Nc1cccc2ccccc12`, the Potency entry is “inactive”.
For `COc1ccc(-n2nc(C(=O)Nc3ccc(OC)c(OC)c3)c3c4ccccc4n(C)c3c2=O)cc1`, the Potency result was “inactive”.
Under `O=C(O)c1ccccc1C1=Nc2ccc(O)cc2Oc2cc(O)ccc21` stands “inactive”; under `Cc1cc2nc3c(=O)n(C4CCCCC4)c(=O)[nH]c3nc2cc1N`, “inactive”.
